This is an account of results in PubChem BioAssay AID651820 (National Center for Advancing Translational Sciences (NCATS), 2012).

Hit rate of the full screen: of about 340,000 compounds, about 12,000 (3.5%) were called active. Not shown: some 18% with an inconclusive outcome. Calls follow the shape of the dose curve; as a rule, active = well fitted inhibition curve with a large enough effect; inconclusive = small, poorly fitted or top-dose-only effect, or another doubt; inactive = no such curve, though single readings can be large or run the other way. What follows is part of a selection rich in actives, with near analogues and random picks from the rest.
% is scaled to controls: 0 for no effect and ±100 for the full control effect; potency is read from the fitted curve at half-maximal effect.

The test is described as follows: qHTS Assay for Inhibitors of Hepatitis C Virus (HCV). The note with it: Huh7.5.1 HCVcc-Cre infection, luciferase reporter, 44 h; series mostly up to 41.8 µM; activity change, negative = inhibition: at the top concentration. The essentials:
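Infectious HCVcc-Cre (~0.5 moi) was added to cells just after compound, with cells seeded 4 h earlier at 1,000 per well. Luciferase activity after 44 h culture reported infection; substrate was incubated 15 min at room temperature before reading.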
`CCCCN1C(N)=NC[C@@H]1CC1CCCCC1`: the “activity change, negative = inhibition” value is 17% (inactive).

For the compound `COc1ccc(N2CCN(C(=O)CNC(=O)c3ccc(Br)o3)CC2)cc1`, the “activity change, negative = inhibition” value is 12.5% (inactive).

For the compound `CC(=O)Nc1cccc(-c2cnc3ccccc3n2)c1`, the “activity change, negative = inhibition” value was -2.87% (inactive).

In the case of `COc1ccccc1C(=O)NCC(=O)OCC(=O)Nc1nnc(-c2ccccc2)o1`, the “activity change, negative = inhibition” value is 14.5% (inactive).

Regarding `CN(C)c1cc[n+](Cc2ccccc2)cc1`, the Potency is 0.891 µM (active).

Consider `COc1ccc(Cl)cc1NS(=O)(=O)c1cccc(C(=O)NC2CCC(O)CC2)c1` (centres undefined), for which the “activity change, negative = inhibition” value was 10% (inactive).

Regarding `COc1ccccc1CCNC(=O)C(=O)NCCC1CCCCN1S(=O)(=O)c1cccs1` (centres undefined), the Potency is 35.5 µM (active).

`CN(C)S(=O)(=O)c1ccc(N2CCCC2)c(C(=O)Nc2ccc(Br)cc2F)c1`: the “activity change, negative = inhibition” value was -2.12% (inactive).

On to `O=C(NNC(=O)C(O)c1ccccc1)NC1CCCCC1` (centres undefined), for which the “activity change, negative = inhibition” value is 12.7% (inactive).

Take `CC(=O)c1ccc(NC(=O)C(C)OC(=O)c2ccc(NS(=O)(=O)c3ccc4[nH]c(=O)[nH]c4c3)cc2)cc1` (centres undefined): the “activity change, negative = inhibition” value was -5.4% (inactive).

Turning to `COc1cc(OC)cc(C(=O)Nc2ccc(S(=O)(=O)Nc3cc(C)on3)cc2)c1`, the “activity change, negative = inhibition” value is 21.4% (inactive).

As for `CCCCNC(=O)N(O)C1N(/N=C/c2ccc(N(C)C)cc2)C(=S)SC1(C)C` (centres undefined), the “activity change, negative = inhibition” value was 13.8% (inactive).

With `COC(=O)c1ccc(COc2ccc(/C=C/C(=O)c3ccc(OC)c(CSCC(=O)O)c3)cc2OC)cc1`, the “activity change, negative = inhibition” value was -18.3% (inactive).

As for `NC(=O)NC(=O)CSc1nc2cc([N+](=O)[O-])ccc2n1-c1cccc(C(F)(F)F)c1`, the Potency was 10 µM (active).

`Cc1cc(C(=O)COc2ccccc2Cl)c(C)n1C1CC1`: the “activity change, negative = inhibition” value is -11.2% (inactive).

As for `Cc1ccc(-c2cc(C(=O)N3CCC4(CC3)OCCO4)no2)cc1`, the “activity change, negative = inhibition” value was -6.91% (inactive).

As to `CC1=CC(C)(C)Nc2ccc(OC(=O)CN3C(=O)C4CCCCC4C3=O)cc21` (centres undefined), the Potency is 11.2 µM (active).

For `CSc1ncccc1C(=O)Nc1cccc(S(=O)(=O)N2CCOCC2)c1`, the “activity change, negative = inhibition” value is 1.96% (inactive).

Regarding `COc1cccc(C(=O)N2CCC(n3nccc3NC(=O)C3CCOC3)CC2)c1` (centres undefined), the “activity change, negative = inhibition” value is 16.5% (inactive).

`NS(=O)(=O)c1ccc(CCNC(=O)CN2C(=O)c3ccccc3S2(=O)=O)cc1`: the “activity change, negative = inhibition” value was 2.87% (inactive).

Consider `CCN(CC)CCCNC(=O)c1cn(C)c2ccc(S(=O)(=O)N(C)C3CCCCC3)cc2c1=O`, for which the “activity change, negative = inhibition” value was -9.03% (inactive).

Consider `CCN1CCN(C(=O)N(Cc2ccc(Cl)cc2)S(=O)(=O)c2ccc(C)cc2)CC1`, for which the “activity change, negative = inhibition” value was 13.5% (inactive).

For the compound `O=C(NCCS(=O)(=O)N1CCN(c2ccccc2)CC1)c1ccco1`, the activity change, negative = inhibition is 5.8% [at 8.37 µM] (inactive).

Turning to `O=C(OCCOCn1cc(Br)c(=O)[nH]c1=O)c1ccccc1`, the “activity change, negative = inhibition” value is 7.07% (inactive).

On to `Cc1ccc(CNC(=O)c2ccc3c(c2)S(=O)(=O)c2ccccc2C3=O)cc1`, for which the “activity change, negative = inhibition” value was -24.7% (inactive).

In the case of `CC1CCCCC12NC(=O)N(CC(=O)N1CCN(c3ccccc3)CC1)C2=O` (centres undefined), the “activity change, negative = inhibition” value was -9.42% (inactive).

On to `COc1ccc(OC)c(-c2csc(NC(=O)C3=NNC(=O)CC3)n2)c1`, for which the Potency was 0.891 µM (active).

Consider `NC1=NC(c2ccc([N+](=O)[O-])cc2)N(c2ccc(F)cc2)C(N)=N1` (centres undefined), for which the “activity change, negative = inhibition” value is 10.2% (inactive).

`Cc1ccc(NS(=O)(=O)c2ccc3c(c2)n(C)c(=O)c(=O)n3C)c(C)c1`: the “activity change, negative = inhibition” value was 7.94% (inactive).

`O=C(Nc1ccon1)c1sc2ccccc2c1Cl`: the “activity change, negative = inhibition” value was -6.93% (inactive).

On to `CCOC(=O)[C@H]1[C@H]2COc3ccc(OC)cc3[C@@H]2N2C(=O)c3ccc(F)cc3NC(=O)[C@@]12C`, for which the “activity change, negative = inhibition” value is -4.19% (inactive).

Take `COc1ccc(CCNC(=O)C(=O)NCC2OCCN2S(=O)(=O)c2ccc(F)cc2)cc1OC` (centres undefined): the “activity change, negative = inhibition” value is -27.6% (inactive).

Turning to `O=C(CSc1nccn1-c1cccc(F)c1)NC1CCCC1`, the “activity change, negative = inhibition” value was -6.21% (inactive).

In the case of `CNC(=O)C1CC(=O)N(c2ccc(OCC(=O)Nc3ccccc3C)cc2)C1` (centres undefined), the “activity change, negative = inhibition” value is -3.97% (inactive).

With `CCOc1ccc(C(O)Cc2nc3ccccc3n2C)cc1` (centres undefined), the “activity change, negative = inhibition” value is 11.1% (inactive).

With `COC(=O)C1=C(c2cc3ccccc3o2)C[C@@H]2CC[C@H]1N2C(=O)NC1CCCCC1`, the Potency is 7.94 µM (active).

With `C=CCC[C@@H](Cc1ccc(F)cc1)C(=O)O[C@H](CNC(=O)[C@H](CC=C)CC(=O)N(CCO)Cc1ccccc1)c1ccccc1`, the Potency was 8.91 µM (active).

Consider `Nc1ncnc2c1cnn2C1CC(O)C(CO)O1` (centres undefined), for which the “activity change, negative = inhibition” value was 24.9% (inactive).

With `COc1ccc(NC(=O)c2cnc(NS(=O)(=O)c3ccccc3)nc2)cc1`, the “activity change, negative = inhibition” value was 19.5% (inactive).

With `CCOCCCNCc1cc(Br)ccc1OCC`, the “activity change, negative = inhibition” value was -11.4% (inactive).

For the compound `COCCN(Cc1cc2cc3c(cc2nc1Cl)OCO3)C(=O)c1cccc(C)c1`, the Potency is 12.6 µM (active).

`Cc1cccc2sc(N(CCCN(C)C)C(=O)CCS(=O)(=O)c3ccccc3)nc12`: the “activity change, negative = inhibition” value is 7.99% (inactive).

With `O=C(C[n+]1cc(Br)cc2ccccc21)c1ccc(F)cc1`, the Potency is 10 µM (active).

With `O=C(CN1C(=O)NC(Cc2c[nH]c3ccccc23)C1=O)Nc1ccccc1C(F)(F)F` (centres undefined), the “activity change, negative = inhibition” value is 10.9% (inactive).

As to `CCOc1ncccc1C(=O)OCC(=O)Nc1cccc(S(=O)(=O)N2CCCCCC2)c1`, the “activity change, negative = inhibition” value is -5.14% (inactive).

As for `CN(C)C(=O)CCc1ccc2c3c([nH]c2c1)[C@]1(CCC2CCCC2)[C@@H](C(=O)N2CCOCC2)C[C@H](CC(=O)NCc2ccco2)C(=O)N1CC3`, the activity change, negative = inhibition was 11% [at 8.37 µM] (inactive).

In the case of `Cc1ccc(C)c(N2CCN(C(=O)CCCCCn3c(=S)[nH]c4ccc(N5CCOCC5)cc4c3=O)CC2)c1`, the Potency was 2.82 µM (active).

`COC(=O)c1c(NC(=O)CCN2CCOCC2)sc2c1CCCC2`: the “activity change, negative = inhibition” value was -13.5% (inactive).

Consider `CCN(Cc1ccccc1)S(=O)(=O)c1cc2c3c(c1)CCN3C(=O)CC2`, for which the “activity change, negative = inhibition” value was 18.5% (inactive).

Consider `COc1cc2c3c(c1)/C(=C1/SC(=S)NC1=O)C(=O)N3C(C)(C)C=C2C`, for which the Potency is 25.1 µM (active).

With `O=C1NC(Cc2ccc(O)cc2)c2nc3ccc(Cl)cc3c(=O)n2-c2ccccc21` (centres undefined), the Potency entry is “inactive”.

As for `Cc1ccc(CSc2ccc(S(=O)(=O)N3CCCCC3)cn2)cc1`, the “activity change, negative = inhibition” value is -5.06% (inactive).

In the case of `COc1cc(C(=O)NCc2ccncc2)cc(Br)c1OCc1ccccc1`, the Potency is 10 µM (active).

Regarding `COc1ccc(S(=O)(=O)Nc2ccc(S(=O)(=O)N3CCCCC3)cc2)cc1OC`, the “activity change, negative = inhibition” value was -1.61% (inactive).

`CC(C)NC(=O)Nc1cccc2c1O[C@@H](CN(C)S(=O)(=O)c1ccc(F)cc1)[C@@H](C)CN([C@H](C)CO)C2=O`: the “activity change, negative = inhibition” value is 17.9% (inactive).

`COc1cccc(NC(=O)CN(C)CC(=O)c2c(N)n(Cc3ccccc3)c(=O)n(C)c2=O)c1`: the “activity change, negative = inhibition” value was 6.73% (inactive).

For the compound `CCCCCCSc1ccc([C@@H]2[C@H]3C(=O)N(CC)C(=O)[C@H]3[C@]3(C(=O)OC)CCCCN23)cc1`, the “activity change, negative = inhibition” value is -3.35% (inactive).

As to `COc1ccc(OC)c(C2C3=C(N=c4s/c(=C\c5cccc(O)c5)c(=O)n42)c2ccccc2CC3)c1` (centres undefined), the Potency was 10 µM (active).

As for `O=C1CCCC2=C1C(c1ccccc1)n1c(s/c(=C/c3cccc(F)c3)c1=O)=N2` (centres undefined), the “activity change, negative = inhibition” value was -3.9% (inactive).

In the case of `COCCOC(=O)C1=C(C)N=c2s/c(=C\c3cccs3)c(=O)n2C1c1cccs1` (centres undefined), the Potency result is “inactive”.

Regarding `CSCCC(NC(=O)COc1ccccc1)C(=O)N(C)CC(=O)Nc1ccc(C)cc1` (centres undefined), the “activity change, negative = inhibition” value was -7.96% (inactive).

`CCOc1cc(/C=N/NC(=O)c2cc(-c3ccccc3)nc3ccccc23)ccc1O`: the “activity change, negative = inhibition” value is -10.3% (inactive).

`Cc1ccc2nc(C)cc(N/N=C/c3ccc(F)cc3)c2c1`: the “activity change, negative = inhibition” value was -29.3% (inactive).

As for `CCOc1cc(/C=N/Nc2cc(C)nc3ccc(C)cc23)ccc1O`, the Potency was 10 µM (active).
